Results published in PubChem BioAssay.
Where “and” joins values, the source holds several entries; their conditions need not be identical. Identical values can stand only once. For part of these data: Measured potencies and affinities stand elsewhere. Calls of active or inactive are those of the source.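 Rule for the calls, unless noted: active = compounds whose cell count with miR-34 switched on is under 0.7 times the count with it off; inactive = the rest.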

What was measured:
[1] = blockers of polyQ-driven CASP3 activation – cell-based (AID 1583); details: polyglutamine-induced caspase-3 activation, cell assay; stronger effect = higher value;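 tested at 10 µM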
[2] = yeast 75Q aggregation reduction – 75Q-TubU reporter (AID 1593); details: Yeast 75Q polyglutamine aggregation reporter
[3] = restoration of touch response, mutant HTT neurons – whole organism, C. elegans mechanosensory neurons, N-terminal huntingtin (AID 1599); details: C. elegans polyQ-huntingtin mechanosensory neurons, stronger effect = higher value
[4] = blockers of cytochrome c efflux from mitochondria – biochemical, purified mitochondria (AID 1603); details: stronger effect = lower value;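 note: mouse liver mitochondria challenged with calcium chloride; signal normalized to the plate average as 100%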
[5] = polyglutamine aggregate formation blockers (AID 1604); details: polyglutamine-induced protein aggregation inhibition assay; stronger effect = higher value; tested at 2.5 µM
[6] = glutamate transport activators, MN-1 cells, MN-1 cell line (AID 1612); details: MN-1 motor neuron cells, stronger effect = higher value;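 note: tested at 1 µM final; 0% = mean of DMSO vehicle wells on each plate; positive means more glutamate uptake than control and negative means less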
[7] = GFP-Q80 aggregate reduction, neuronal-like cells, cell-based, NGF-treated PC12, GFPQ80 (AID 1614); details: PC12 NGF-treated GFP-polyQ80 inclusion reduction;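 note: lower means fewer inclusions and 0 means no inclusions at all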
[8] = 75Q-TubH aggregate inhibition, S. cerevisiae, yeast (AID 1616); details: S. cerevisiae 75Q-TubH polyglutamine aggregation suppression; stronger effect = higher value
[9] = P. berghei load reduction in hepatocytes – cell-based, HepG2, luciferase luminescence, HepG2 viability, primary screen (AID 624349; in the data active = parasite load remaining mostly below about 12%, no sharp cut-off; inactive = mostly above about 10%;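 note: 100% = mean of DMSO negative control wells on the same plate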); details: P. berghei liver stage in HepG2, luciferase luminescence, concentration not given here; parasite load remaining: stronger effect = lower value; viability: measured here: HepG2 viability without parasites
[10] = biological target: 6-phosphogluconate dehydrogenase, decarboxylating (Homo sapiens) (UniProt P52209); assay: inhibition of human phosphogluconate dehydrogenase – biochemical, recombinant enzyme, NADPH absorbance, primary screen (AID 1159550;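 active = at least 20% inhibition of 6-phosphogluconate dehydrogenase activity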); details: recombinant 6PGD, NADPH absorbance 341 nm; at 10 µM; stronger effect = higher value
[11] = EMT-state selective cytotoxicity in co-culture – imaging, PC-3E GFP, TEM4-18 mCherry, primary screen (AID 1345086;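 active = compounds killing one labelled cell type while sparing the other, by normalised counts and ratio limits, not self-fluorescent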;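 for all read-outs here: cells exposed to compound for 72 h before imaging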;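 for red/green cell ratio (normalised): normalised mesenchymal count divided by normalised epithelial count so high means epithelial killing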); details: PC-3E GFP / TEM4-18 mCherry co-culture, imaging cell counts, at 1 µM; for red/green cell ratio (normalised): actives lie on both sides, counts scaled to control wells, 1 = unselective
[12] = viability loss with induced miR-34 in A549 – imaging, A549 dox-inducible miR-34, nuclei and caspase counts, primary screen (AID 1347080); details: A549 miR-34 inducible, Hoechst nuclei count, 48 h
[13] = biological target: Mitogen-activated protein kinase 7 (Homo sapiens) (UniProt Q13164); assay: Gal4-ERK5 driven luciferase induction – cell-based, HTS, primary screen (AID 1508626;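 active = luciferase signal above three times the same-plate solvent-only control wells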;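 note: luciferase driven by Gal4-ERK5 fusion binding five Gal4 sites before minimal TATA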); details: HeLa Gal4-ERK5 transactivation, 18 h, at 5 µM, stronger effect = higher value
[14] = MELAS cybrid and Rieske KO viability enhancers – cell-based, MELAS cybrids, Rieske KO mouse fibroblasts, CellTiter-Glo, primary screen (AID 1508586;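 active = mean z-score across replicates of 1.96 or higher in either the MELAS or the Rieske mutant cell line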;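 note: z relative to plate mean and SD of compound and empty wells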); details: low glucose
[15] = compounds altering circadian rhythm period length – cell-based, LOPAC library, luminescence reporter (AID 2774; call rule not given here;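 note: values are relative to mean of DMSO wells on each plate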); details: circadian reporter cells, at 7 µM, actives lie on both sides
[16] = test system: Hepatitis C virus NS3 helicase; assay: blockers of NS3h binding to ssDNA – biochemical, fluorescence polarization, LOPAC1280 library, primary screen (AID 687035; in the data active = inhibition above about 37%); details: Purified HCV NS3 helicase, Cy5-dT15 ssDNA binding fluorescence polarization; stronger effect = higher value; concentration not given here
[17] = compounds altering Cy5-DNA-NS3h complex signal – biochemical, LOPAC1280, artefact control for HCV NS3 helicase inhibitor project (AID 687037; call rule not given here); details: Cy5-DNA-NS3h complex fluorescence interference counterscreen
[18] = blockers of cellular phospholipid synthesis – cell-based, LOPAC library, screen 4, primary screen (AID 1347384; call rule not given here); details: animal cells, phospholipid biosynthesis inhibition screen; at 10 µM
[19] = galactose survival enhancers in mitochondrial complex I cybrids – cell-based, galactose medium, ATP luminescence, primary screen (AID 1645843;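 active = z-score of at least 1.8 in each of two replicates, scored against plate mean and spread of sample wells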;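 note: positive z means more ATP and so rescue of galactose-driven cybrid death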); details: complex I mutant cybrid cells, 72 h, stronger effect = higher value
[20] = measured here: epithelial PC-3E GFP cell survival
[21] = measured here: mesenchymal TEM4-18 mCherry cell survival
[22] = stronger effect = lower value, cell number ratio, induced over uninduced
[23] = measured here: relative caspase fold change +Dox/-Dox
[24] = measured here: total cells with miR-34 induction, stronger effect = lower value
[25] = measured here: total cells without miR-34 induction
[26] = MELAS cybrid survival, CellTiter-Glo 48 h, stronger effect = higher value
[27] = Rieske KO mouse fibroblast survival, CellTiter-Glo 72 h

6-phosphogluconate dehydrogenase, decarboxylating (Homo sapiens), sequence (P52209 whole entry, looked up): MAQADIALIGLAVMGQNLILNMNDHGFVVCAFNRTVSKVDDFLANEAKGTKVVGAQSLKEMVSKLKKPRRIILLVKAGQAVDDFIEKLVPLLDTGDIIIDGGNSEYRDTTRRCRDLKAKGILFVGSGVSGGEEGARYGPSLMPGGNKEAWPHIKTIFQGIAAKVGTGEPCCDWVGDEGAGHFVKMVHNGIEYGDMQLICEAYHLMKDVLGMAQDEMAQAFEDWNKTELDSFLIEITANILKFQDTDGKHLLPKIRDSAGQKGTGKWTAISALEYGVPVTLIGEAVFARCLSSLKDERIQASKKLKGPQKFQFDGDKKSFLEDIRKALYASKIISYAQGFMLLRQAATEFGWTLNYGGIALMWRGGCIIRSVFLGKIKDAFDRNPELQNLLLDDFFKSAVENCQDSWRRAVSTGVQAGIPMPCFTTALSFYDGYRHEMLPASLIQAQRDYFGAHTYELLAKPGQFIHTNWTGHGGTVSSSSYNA
Mitogen-activated protein kinase 7 (Homo sapiens), sequence (Q13164 whole entry, looked up, the tested form may be a part): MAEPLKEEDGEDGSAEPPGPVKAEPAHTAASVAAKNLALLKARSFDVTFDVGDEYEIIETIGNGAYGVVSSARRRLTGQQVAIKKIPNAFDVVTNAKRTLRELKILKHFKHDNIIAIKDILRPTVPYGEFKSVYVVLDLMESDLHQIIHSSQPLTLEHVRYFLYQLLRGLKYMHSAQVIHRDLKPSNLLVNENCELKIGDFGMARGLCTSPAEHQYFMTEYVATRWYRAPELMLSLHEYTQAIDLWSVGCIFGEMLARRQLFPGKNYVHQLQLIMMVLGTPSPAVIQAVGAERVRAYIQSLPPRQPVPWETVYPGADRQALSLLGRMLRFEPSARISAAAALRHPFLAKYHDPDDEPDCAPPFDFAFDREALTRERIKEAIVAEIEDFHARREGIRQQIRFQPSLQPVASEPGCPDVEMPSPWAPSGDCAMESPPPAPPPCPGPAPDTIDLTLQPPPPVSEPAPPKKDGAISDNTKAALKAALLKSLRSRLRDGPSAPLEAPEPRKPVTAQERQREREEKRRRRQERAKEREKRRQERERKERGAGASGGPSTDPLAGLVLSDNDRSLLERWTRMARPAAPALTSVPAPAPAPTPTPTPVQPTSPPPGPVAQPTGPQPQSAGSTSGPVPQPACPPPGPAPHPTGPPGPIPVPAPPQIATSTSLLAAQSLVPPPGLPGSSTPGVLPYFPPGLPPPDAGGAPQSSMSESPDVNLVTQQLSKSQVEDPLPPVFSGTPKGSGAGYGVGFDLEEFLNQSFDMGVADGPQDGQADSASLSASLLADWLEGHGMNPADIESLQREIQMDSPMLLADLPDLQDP

C=C1c2c(Cl)ccc(O)c2C(O)=C2C(=O)[C@]3(O)C(O)=C(C(N)=O)C(=O)[C@@H](N(C)C)[C@@H]3[C@@H](O)[C@H]12
inhibition [1]: -20.8% | score [2]: 0.46 | rescue above control [3]: 1.02 | cytochrome c release ratio [4]: 0.58 | inhibition of aggregation [5]: 84.6% | glutamate uptake change [6]: 0.44% | inclusion score [7]: 1 | aggregation suppression score [8]: 0.198 | parasite load remaining [9]: 145% (inactive) and 78.4% (inactive) and 31.4% (inactive) | viability [9]: 71.2% and 75.1% and 92.1% | inhibition [10]: 10.5% (inactive) | red/green cell ratio (normalised) [11]: 0.85 (inactive) | normalised cell number [11, 20]: 0.99 | normalised cell number [11, 21]: 0.84 | fold change [12, 22]: 0.864 (inactive) | fold change [12, 23]: 1.07 | cell count [12, 24]: 8250 | cell count [12, 25]: 9550 | luciferase signal [13]: 40 AU (inactive)

CC(C)(C)NC[C@H](O)c1ccc(O)c(CO)c1
inhibition [10]: -0.348% (inactive) | red/green cell ratio (normalised) [11]: 0.77 (inactive) | normalised cell number [11, 20]: 1.2 | normalised cell number [11, 21]: 0.92 | fold change [12, 22]: 0.873 (inactive) | fold change [12, 23]: 1.01 | cell count [12, 24]: 7950 | cell count [12, 25]: 9100 | z-score [14, 26]: 0.715 (inactive) | z-score [14, 27]: -0.611 | luciferase signal [13]: 112 AU (inactive)

COc1cc2c(cc1OC)-c1cc3ccc(OC)c(OC)c3c[n+]1CC2
parasite load remaining [9]: 110% (inactive) and 92.2% (inactive) and 65.3% (inactive) | viability [9]: 114% and 73.3% and 79.6% | inhibition [10]: -0.646% (inactive) and 1.04% (inactive) | red/green cell ratio (normalised) [11]: 0.85 (inactive) and 0.9 (inactive) | normalised cell number [11, 20]: 1.04 and 1.09 | normalised cell number [11, 21]: 0.88 and 0.98 | fold change [12, 22]: 0.898 (inactive) and 1 (inactive) | fold change [12, 23]: 1.49 and 0.581 | cell count [12, 24]: 8980 and 7680 | cell count [12, 25]: 9990 and 7660 | z-score [14, 26]: -0.0781 (inactive) | z-score [14, 27]: 0.0197 | luciferase signal [13]: 352 AU (active)

OCc1c[nH]c2ccccc12
inhibition [10]: 14.9% (inactive) | red/green cell ratio (normalised) [11]: 0.93 (inactive) | normalised cell number [11, 20]: 0.91 | normalised cell number [11, 21]: 0.84 | fold change [12, 22]: 0.978 (inactive) | fold change [12, 23]: 0.867 | cell count [12, 24]: 8210 | cell count [12, 25]: 8390 | z-score [14, 26]: -0.392 (inactive) | z-score [14, 27]: -0.0559 | luciferase signal [13]: 88 AU (inactive)

Oc1cc(O)c2c(c1)O[C@H](c1ccc(O)c(O)c1)[C@@H](O)C2
inhibition [1]: 23.8% | score [2]: 1.24 | rescue above control [3]: -5.75 | cytochrome c release ratio [4]: 0.5 | inhibition of aggregation [5]: 63.2% | glutamate uptake change [6]: 14.1% | inclusion score [7]: 2 | aggregation suppression score [8]: 1.05 | period change [15]: 0.07 h (inactive) | parasite load remaining [9]: 116% (inactive) | viability [9]: 105% | inhibition [16]: 0% (inactive) | fluorescence ratio (interference) [17]: 1 (inactive) | inhibition [10]: 13.7% (inactive) | red/green cell ratio (normalised) [11]: 1.12 (inactive) | normalised cell number [11, 20]: 1.02 | normalised cell number [11, 21]: 1.15 | fold change [12, 22]: 0.974 (inactive) and 0.863 (inactive) and 0.997 (inactive) | fold change [12, 23]: 2.1 and 1.09 and 0.901 | cell count [12, 24]: 10300 and 8130 and 5640 | cell count [12, 25]: 10500 and 9420 and 5660 | outcome [18]: inactive | luciferase signal [13]: 24 AU (inactive) | z-score [19]: -0.355 (inactive)

COc1cc(S(C)=O)ccc1-c1nc2ncccc2[nH]1 (centres undefined)
inhibition [1]: 23% | score [2]: 1.52 | rescue above control [3]: 8.66 | cytochrome c release ratio [4]: 0.94 | inhibition of aggregation [5]: 3.24% | glutamate uptake change [6]: 3.5% | inclusion score [7]: 2 | aggregation suppression score [8]: 1.25 | parasite load remaining [9]: 107% (inactive) | viability [9]: 101% | inhibition [10]: 14% (inactive) | red/green cell ratio (normalised) [11]: 1.07 (inactive) | normalised cell number [11, 20]: 0.84 | normalised cell number [11, 21]: 0.9 | fold change [12, 22]: 0.851 (inactive) | fold change [12, 23]: 1.41 | cell count [12, 24]: 7350 | cell count [12, 25]: 8630 | z-score [14, 26]: -0.22 (inactive) | z-score [14, 27]: 0.17 | luciferase signal [13]: 48 AU (inactive)
